Results reported in PubChem BioAssay (Tox21).
Several values for one entry are separate records, joined by “and”; a condition that tells them apart may be missing. Equal values may be shown once. Results filed as inconclusive are left out. Entries that show only a call come without a potency. Activity calls are given as the source filed them. The call rests on the fitted dose curve; in most records, active means well fitted curve in the direction sought with a large enough effect in the repeat runs; inconclusive means weak or mixed curves; inactive means no such curve, though single readings can be large; an effect the other way counts as inactive or inconclusive.

target: Luciferin 4-monooxygenase (Photinus pyralis) (UniProt P08659); assay: qHTS assay to identify small molecule inhibitors of firefly luciferase (AID 1224835); further: nearly all actives have a fitted effect of over 25% in size; further: potency means the concentration at half of the fitted maximal effect; conditions: purified P. pyralis luciferase, luminescence inhibition; series mostly up to 115 µM
Procedure, shortened: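 Biochemical qHTS: compounds run as interplate titrations against purified firefly enzyme, with D-luciferin and ATP each at its KM concentration. Light output recorded by CCD imaging.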

Chain of Luciferin 4-monooxygenase (Photinus pyralis) (P08659 whole entry, looked up): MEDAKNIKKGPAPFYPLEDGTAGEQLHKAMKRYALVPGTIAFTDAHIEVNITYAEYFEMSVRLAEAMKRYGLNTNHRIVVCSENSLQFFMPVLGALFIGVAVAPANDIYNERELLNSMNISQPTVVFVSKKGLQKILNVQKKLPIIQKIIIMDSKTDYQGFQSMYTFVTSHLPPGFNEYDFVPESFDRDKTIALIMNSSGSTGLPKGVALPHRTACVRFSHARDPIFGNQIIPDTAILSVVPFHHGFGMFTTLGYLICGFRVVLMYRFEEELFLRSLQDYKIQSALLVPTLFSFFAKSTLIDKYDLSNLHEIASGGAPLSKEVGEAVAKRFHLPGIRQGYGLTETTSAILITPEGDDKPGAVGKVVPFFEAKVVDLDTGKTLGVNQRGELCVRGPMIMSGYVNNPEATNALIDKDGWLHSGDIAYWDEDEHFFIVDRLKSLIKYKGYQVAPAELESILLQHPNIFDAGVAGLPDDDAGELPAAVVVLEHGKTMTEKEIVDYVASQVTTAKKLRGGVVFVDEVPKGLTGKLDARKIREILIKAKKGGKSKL

| Structure (SMILES) | Potency |
| --- | --- |
| Cn1cnc2c1c(=O)[nH]c(=O)n2C | inactive |
| Cc1cccc2ccccc12 | inactive |
| CN(C)C=O | inactive |
| CC(=O)Oc1ccccc1C(=O)O | inactive |
| CCN(CC)CCOC(=O)c1ccc(N)cc1 | inactive |
| Cc1cnc(NC(=O)C2=C(O)c3ccccc3S(=O)(=O)N2C)s1 | 31.8 µM (active) and 22.4 µM (active) and 34.7 µM (active) |

tested on: not listed separately; assay: qHTS assay to identify small molecule agonists of the constitutive androstane receptor (CAR) signaling pathway - cell viability counter screen (AID 1224836); conditions: HepG2-CYP2B6-hCAR viability, CellTiter-Fluor, 23 h, PK11195 added to every well; series mostly up to 92.4 µM; further: nearly all actives have a fitted effect of over 45% in size
Procedure, shortened: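 Fluorescence from CellTiter-Fluor indicates live cells after 23 h exposure. The human hepatoma line expresses hCAR and a CYP2B6-2.2kb reporter. Incubation medium contains 0.75 uM PK11195 (final).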

| Structure (SMILES) | Potency |
| --- | --- |
| CC(C)(C)NCC(O)c1ccc(O)c(CO)c1 (configuration not stated) | inactive |
| C[C@]12C[C@H](O)[C@H]3[C@@H](CCC4=CC(=O)CC[C@@]43C)[C@@H]1CC[C@@H]2C(=O)CO | inactive |
| NC(=O)NO | inactive |
| C=C(C)C(N)=O | inactive |
| Cc1cccc(C)c1O | inactive |
| C=CCOC(=O)CC(C)C | inactive |
| O=C(O)CN(CC(=O)O)CC(=O)O | inactive |
| CC(C)CC(C)CC(O)CC(C)C (configuration not stated) | inactive |
| CCCCNC(=O)NS(=O)(=O)c1ccc(N)cc1 | inactive |
| CCCCCCCCOc1ccc(C(=O)c2ccccc2)c(O)c1 | inactive |
| N[C@@H](Cc1c[nH]c2ccccc12)C(=O)O | inactive |
| C[C@]12CC[C@@H]3c4ccc(O)cc4C[C@@H](CCCCCCCCCS(=O)CCCC(F)(F)C(F)(F)F)[C@H]3[C@@H]1CC[C@@H]2O (some centres not stated) | inactive |
| O=c1cc[nH]c(=O)[nH]1 | inactive |
| N[C@@H](Cc1c[nH]c2ccc(O)cc12)C(=O)O | inactive |
| CC(=O)c1ccc(S(=O)(=O)NC(=O)NC2CCCCC2)cc1 | inactive |
| CCCCCCCC(=O)OCC(O)CO (configuration not stated) | inactive |
| OCCCc1ccccc1 | inactive |
| CN/C(=C\[N+](=O)[O-])NCCSCc1ccc(CN(C)C)o1 | inactive |
| CC1(C)O[C@@H]2[C@@H](CO[C@@]3(COS(N)(=O)=O)OC(C)(C)O[C@@H]23)O1 | inactive |
| NC(=O)OCC(COC(N)=O)c1ccccc1 | inactive |
| C=C(C)OC(C)=O | inactive |
| O=C1CCCCCN1 | inactive |
| NC(=O)N1c2ccccc2C=Cc2ccccc21 | inactive |
| Cn1cnc2c1c(=O)[nH]c(=O)n2C | inactive |
| Cc1cccc2ccccc12 | inactive |
| CC(C)Cc1ccc(C(C)C(=O)O)cc1 (configuration not stated) | inactive |
| CN(C)C=O | inactive |
| CC(=O)Oc1ccccc1C(=O)O | inactive |
| CCN(CC)CCOC(=O)c1ccc(N)cc1 | inactive |
| Cc1cnc(NC(=O)C2=C(O)c3ccccc3S(=O)(=O)N2C)s1 | inactive |

tested on: not listed separately; assay: qHTS assay to identify small molecule antagonists of the constitutive androstane receptor (CAR) signaling pathway - cell viability counter screen (AID 1224837); conditions: HepG2-CYP2B6-hCAR viability, CellTiter-Fluor, 23 h, co-treated with 50 nM CITCO; series mostly up to 92.4 µM; further: nearly all actives have a fitted effect of over 45% in size
Procedure, shortened: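 HepG2 cells stably carrying hCAR and CYP2B6-2.2kb reporter, stimulated with 50 nM CITCO and compounds at 15 concentrations for 23 h at 37 C. Viability measured by CellTiter-Fluor fluorescence.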

| Structure (SMILES) | Potency |
| --- | --- |
| CC(C)(C)NCC(O)c1ccc(O)c(CO)c1 (configuration not stated) | inactive |
| C[C@]12C[C@H](O)[C@H]3[C@@H](CCC4=CC(=O)CC[C@@]43C)[C@@H]1CC[C@@H]2C(=O)CO | inactive |
| NC(=O)NO | inactive |
| C=C(C)C(N)=O | inactive |
| Cc1cccc(C)c1O | inactive |
| C=CCOC(=O)CC(C)C | inactive |
| O=C(O)CN(CC(=O)O)CC(=O)O | inactive |
| CC(C)CC(C)CC(O)CC(C)C (configuration not stated) | inactive |
| CCCCNC(=O)NS(=O)(=O)c1ccc(N)cc1 | inactive |
| CCCCCCCCOc1ccc(C(=O)c2ccccc2)c(O)c1 | inactive |
| N[C@@H](Cc1c[nH]c2ccccc12)C(=O)O | inactive |
| C[C@]12CC[C@@H]3c4ccc(O)cc4C[C@@H](CCCCCCCCCS(=O)CCCC(F)(F)C(F)(F)F)[C@H]3[C@@H]1CC[C@@H]2O (some centres not stated) | inactive |
| O=c1cc[nH]c(=O)[nH]1 | inactive |
| N[C@@H](Cc1c[nH]c2ccc(O)cc12)C(=O)O | inactive |
| CC(=O)c1ccc(S(=O)(=O)NC(=O)NC2CCCCC2)cc1 | inactive |
| CCCCCCCC(=O)OCC(O)CO (configuration not stated) | inactive |
| OCCCc1ccccc1 | inactive |
| CN/C(=C\[N+](=O)[O-])NCCSCc1ccc(CN(C)C)o1 | inactive |
| CC1(C)O[C@@H]2[C@@H](CO[C@@]3(COS(N)(=O)=O)OC(C)(C)O[C@@H]23)O1 | inactive |
| NC(=O)OCC(COC(N)=O)c1ccccc1 | inactive |
| C=C(C)OC(C)=O | inactive |
| O=C1CCCCCN1 | inactive |
| NC(=O)N1c2ccccc2C=Cc2ccccc21 | inactive |
| Cn1cnc2c1c(=O)[nH]c(=O)n2C | inactive |
| Cc1cccc2ccccc12 | inactive |
| CC(C)Cc1ccc(C(C)C(=O)O)cc1 (configuration not stated) | inactive |
| CN(C)C=O | inactive |
| CC(=O)Oc1ccccc1C(=O)O | inactive |
| CCN(CC)CCOC(=O)c1ccc(N)cc1 | inactive |
| Cc1cnc(NC(=O)C2=C(O)c3ccccc3S(=O)(=O)N2C)s1 | inactive |

target: Nuclear receptor subfamily 1 group I member 3 (Homo sapiens) (UniProt Q14994); assay: qHTS assay to identify small molecule antagonists of the constitutive androstane receptor (CAR) signaling pathway (AID 1224838); conditions: HepG2-CYP2B6-hCAR luciferase, CITCO-stimulated, 24 h; series mostly up to 92.4 µM; further: nearly all actives have a fitted effect of over 40% in size; further: potency means the concentration at half of the fitted maximal effect
Procedure, shortened: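 HepG2 cells stably carrying hCAR and a CYP2B6-2.2kb luciferase reporter, seeded 4 hrs before compound (15 concentrations). Stimulated with 50 nM CITCO for 24 hr at 37 C. ONE-Glo luminescence read after 30 min at room temperature.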

Chain of Nuclear receptor subfamily 1 group I member 3 (Homo sapiens) (Q14994 whole entry, looked up): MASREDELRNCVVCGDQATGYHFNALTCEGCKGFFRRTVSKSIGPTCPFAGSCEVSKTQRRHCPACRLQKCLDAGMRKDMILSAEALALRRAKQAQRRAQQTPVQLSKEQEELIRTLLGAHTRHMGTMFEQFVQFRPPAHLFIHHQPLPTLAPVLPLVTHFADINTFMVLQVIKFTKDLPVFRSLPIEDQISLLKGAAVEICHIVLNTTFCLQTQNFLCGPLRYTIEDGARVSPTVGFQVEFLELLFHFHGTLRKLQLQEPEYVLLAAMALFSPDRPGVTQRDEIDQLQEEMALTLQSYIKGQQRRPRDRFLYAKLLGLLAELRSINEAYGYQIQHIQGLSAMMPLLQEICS

| Structure (SMILES) | Potency |
| --- | --- |
| CC(C)(C)NCC(O)c1ccc(O)c(CO)c1 (configuration not stated) | inactive |
| C[C@]12C[C@H](O)[C@H]3[C@@H](CCC4=CC(=O)CC[C@@]43C)[C@@H]1CC[C@@H]2C(=O)CO | inactive |
| NC(=O)NO | inactive |
| C=C(C)C(N)=O | inactive |
| Cc1cccc(C)c1O | inactive |
| C=CCOC(=O)CC(C)C | inactive |
| O=C(O)CN(CC(=O)O)CC(=O)O | inactive |
| CC(C)CC(C)CC(O)CC(C)C (configuration not stated) | inactive |
| CCCCNC(=O)NS(=O)(=O)c1ccc(N)cc1 | inactive |
| CCCCCCCCOc1ccc(C(=O)c2ccccc2)c(O)c1 | 7.5 µM (active) |
| C[C@]12CC[C@@H]3c4ccc(O)cc4C[C@@H](CCCCCCCCCS(=O)CCCC(F)(F)C(F)(F)F)[C@H]3[C@@H]1CC[C@@H]2O (some centres not stated) | inactive |
| O=c1cc[nH]c(=O)[nH]1 | inactive |
| N[C@@H](Cc1c[nH]c2ccc(O)cc12)C(=O)O | inactive |
| CCCCCCCC(=O)OCC(O)CO (configuration not stated) | inactive |
| OCCCc1ccccc1 | inactive |
| CN/C(=C\[N+](=O)[O-])NCCSCc1ccc(CN(C)C)o1 | inactive |
| CC1(C)O[C@@H]2[C@@H](CO[C@@]3(COS(N)(=O)=O)OC(C)(C)O[C@@H]23)O1 | inactive |
| NC(=O)OCC(COC(N)=O)c1ccccc1 | inactive |
| C=C(C)OC(C)=O | inactive |
| O=C1CCCCCN1 | inactive |
| NC(=O)N1c2ccccc2C=Cc2ccccc21 | inactive |
| Cn1cnc2c1c(=O)[nH]c(=O)n2C | inactive |
| Cc1cccc2ccccc12 | inactive |
| CC(C)Cc1ccc(C(C)C(=O)O)cc1 (configuration not stated) | inactive |
| CN(C)C=O | inactive |
| CCN(CC)CCOC(=O)c1ccc(N)cc1 | inactive |
